# Source: PubChem BioAssay (National Center for Advancing Translational Sciences (NCATS))
# VACV mCherry inh: vaccinia inhibition (mCherry reporter) | Vaccinia virus mCherry reporter infection, fluorescence | Potency, µM (series often up to 36.5 µM), for inactives: at the highest dose activity change, negative = inhibition, hits mostly inhibitors | hit rate 0.63% among 310,000 | AID 720579; calls by dose curve; tested in A549 cells; also: potency is read from the fitted curve at half-maximal effect; % is scaled to controls: 0 for no effect and ±100 for the full control effect; nearly all actives have a fitted effect of over 35% in size
# VACV Venus inh: inhibitors of vaccinia virus (Venus reporter). Potency, µM (highest dose often 36.5 µM), for the others: at the top dose activity change, negative = inhibition, usual class: inhibitors. Vaccinia virus Venus reporter expression, fluorescence. hit rate 0.46% among 330,000; calls by dose curve; tested in A549 cells; also: potency is read from the fitted curve at half-maximal effect; % is scaled to controls: 0 for no effect and ±100 for the full control effect; nearly all actives have a fitted effect of over 30% in size
# Lassa entry inh: Lassa virus entry inhibition | Potency, µM (series often up to 37.9 µM), inactives show at the top dose activity change, negative = inhibition, hits mostly inhibitors | hit rate 1.2% among 300,000 | Lassa virus pseudotype entry inhibition, cell reporter; calls by dose curve; tested in HEK293 cells; also: potency is read from the fitted curve at half-maximal effect; % is scaled to controls: 0 for no effect and ±100 for the full control effect; nearly all actives have a fitted effect of over 50% in size
# CHX counter: counter-screen for Shiga toxin inhibitors: cycloheximide protein synthesis inhibition; cell reporter, cycloheximide protein synthesis inhibition counterscreen; max response, %; hit rate 12% among 300,000; AID 2314; in the data active = max response mostly above about 13%, no sharp cut-off; inactive = mostly below about 14%; also: read at 38.3 µM for the half of the compounds with a filed dose; 0% is about no effect
# Shiga toxin inh: blocks Shiga toxin action in Vero cells | Vero cells, Shiga toxin protein synthesis inhibition reporter | inhibition, % at 38.7 µM | hit rate 9.2% among 290,000; in the data active = inhibition mostly above about 28%, no sharp cut-off; inactive = mostly below about 43%; also: 0% is about no effect
# MARV entry inh: Marburg virus entry inhibition. Marburg virus pseudotyped entry inhibition, cell reporter. Potency, µM (series often up to 37.8 µM), inactives show at the highest dose activity change, negative = inhibition, most hits filed as inhibitors. hit rate 1.8% among 300,000. AID 540276; calls by dose curve; tested in HEK293 cells; also: potency is read from the fitted curve at half-maximal effect; % is scaled to controls: 0 for no effect and ±100 for the full control effect
# * = called active by the depositor; i = inactive; ? = inconclusive; . = no result shown; [ ] = another dose, or the depositor's remark. Only a selection was taken, and hits are over-represented in it overall.
SMILES,VACV mCherry inh,VACV Venus inh,Lassa entry inh,CHX counter,Shiga toxin inh,MARV entry inh
COc1ccc(C2C(=O)N(C3CCC(C)CC3)CC(=O)N2CCc2ccccc2)cc1OC (configuration not stated),-7%,-8%,-15%[46.1 µM],.,.,.
CCCCNC(=S)NC(=O)c1ccccc1Br,-17%,-11%,5%,18*,82*,12%
CN(C)C(=O)c1ccc(-c2nc(Nc3ccc(F)cc3)c3ccccc3n2)cc1,i,-12%,.,.,.,.
COc1ccc(-c2cccc(-c3cc(=O)oc4cc5c(cc34)OCO5)c2)cc1,-29%,-18%,.,30*,i,.
c1ccc(CNCCNCc2ccccc2)cc1,.,.,.,-4,-4,.
CCCCC(=O)Nc1ccc(C(=O)NCCc2ccccc2)cc1,i,-20%,14%,31*,11,?
O=C(Nc1ccc(F)cc1F)c1noc2c1CCC2,-23%,-12%,?,35*,59*,0%
COc1ccc(-n2c(SCC(=O)Nc3nc(C)cs3)nnc2-c2ccoc2C)cc1,.,.,-4%,0,13,-24%
Cc1ccnc2nc(C(=O)Nc3nccs3)nn12,-9%,-3%,5%,22*,29,10%
COc1cc(/C=N/NC(=O)c2ccc3c(c2)OCCO3)cc(Br)c1O,-6%,-6%,.,32*,41*,.
O=C(Cn1nc(C(F)F)cc1C(F)F)NNC(=S)Nc1ccc([N+](=O)[O-])cc1,-14%,-11%,8%[46.1 µM],6,-14,-12%[46.1 µM]
CCc1cc(C(=O)N2CCc3c([nH]c4ccccc34)C2c2ccc(OC)cc2F)no1 (configuration not stated),11µM*,-16%,?,-4,-5,0.89µM*
CCOC(=O)c1cnc2ccc(C)cc2c1N(C)Cc1ccccc1,i,-25%,?,2,22,?
COc1ccc(S(=O)(=O)N(C)c2ccc(C(=O)NCCC(C)C)cc2)cc1,-11%,-7%,8.2µM*,-1,-2,-4%
Cc1nnc(-c2ccccc2)o1,-6%,-3%,.,3,-1,.
c1ccc(Oc2cccc(OCCCCN3CCCC3)c2)cc1,.,.,-18%,1,8,21µM*
C=CCOc1ccc(C(=O)NC2CCCCC2)cc1,-11%,-24%,3%,21*,111*,?
COc1ccc2c(c1)c(=O)cc(-c1ccccc1)n2C,-5%,-4%,?,22*,49*,2%
COc1ccc(-n2nc(C(=O)NCC(=O)N3CCCCCC3)c3ccccc3c2=O)cc1OC,-25%,-9%,-15%,24*,15,-3%[46.1 µM]
O=C(NCCCN1CCCCCC1)c1ccc2c(c1)sc1nc(-c3ccccc3)cn12,-16%,?,3%[46.1 µM],.,.,.
COc1cccc(Nc2nccc(-c3cnn4ncccc34)n2)c1,.,.,0.56µM*,.,.,.
O=C(O)c1cc2c(N3CCC(Cc4ccccc4)CC3)ncnc2s1,-25%,-5%,-10%,-5,13,17%[46.1 µM]
CCc1cccc(NC(=O)C2CCC(CNS(=O)(=O)c3ccc4c(c3)CCCC(=O)N4)CC2)c1 (configuration not stated),-8%,-2%,7%[46.1 µM],.,.,.
Cc1c(C2(c3cc(C(C)C)c(O)c(Br)c3C)OS(=O)(=O)c3ccccc32)cc(C(C)C)c(O)c1Br,-9%,-7%,.,.,.,.
Cc1ccc(C(C)C)c(OCCSc2nc(-c3ccccc3F)nc3cc(=O)[nH]n23)c1,i,-5%,3%[46.1 µM],.,.,.
SMILES,VACV mCherry inh,VACV Venus inh,Lassa entry inh,CHX counter,Shiga toxin inh,MARV entry inh
CCC(=O)c1ccc(N2CCN(S(=O)(=O)c3ccccc3)CC2)c(F)c1,i,-5%,7%[46.1 µM],44*,-16,-11%[46.1 µM]
COc1cccc2cc(CC(=O)c3ccccc3)c(=O)oc12,.,.,.,18,44*,.
CC1NC(=O)C(N)CNC(=O)C(C2CCN=C(N)N2)NC(=O)/C(=C/NC(N)=O)NC(=O)C(CNC(=O)CC(N)CCCN)NC1=O (configuration not stated),.,.,.,-7,-3,.
Cc1ccc(-c2nnn(CCC(=O)NC(C)(C)C)n2)cc1,-19%,-12%,26%,32*,52*,-5%[46.1 µM]
CC(=O)CSc1ncnc2sc3c(c12)CCC3,-3%,-20%,1%,5,33,1%
O=C1CCN(Cc2ccccc2)CCN1CCOc1ccccc1,i,-1%,.,42*,76*,.
COc1ccc(C(=O)NCC2Cc3cc(C)cc(-c4nc5ccccc5s4)c3O2)c(OC)c1OC (configuration not stated),i,-10%,.,.,.,.
O=C(CN1CCN(c2ccccn2)CC1)Nc1cccc(Cl)c1Cl,i,-5%,7.1µM*,-3,-9,-31%
Nc1c(-c2cccs2)cnc2c(-c3ccc(F)cc3)cnn12,-10%,-16%,-24%[46.1 µM],43*,118*,?
CN1/C(=C\C(=O)c2cccc([N+](=O)[O-])c2)Sc2ccccc21,12%,-3%,21%,38*,97*,30%[46.1 µM]
COC1=C(Nc2ccc(OC)cc2)C(=O)c2ccccc2C1=O,?,?,?,52*,133*,0%
